The values below come from PMC12136788.

In all, about 5,800 sequences were measured (“enrichment r”: median about 0.68, highest 2% from about 11 on). The list is a sample of the results.

The labels stand for the following.
T1: UNK ZnF1-6 (called full-length) (human, UniProt Q9C0B0 30-357)
T1 sequence: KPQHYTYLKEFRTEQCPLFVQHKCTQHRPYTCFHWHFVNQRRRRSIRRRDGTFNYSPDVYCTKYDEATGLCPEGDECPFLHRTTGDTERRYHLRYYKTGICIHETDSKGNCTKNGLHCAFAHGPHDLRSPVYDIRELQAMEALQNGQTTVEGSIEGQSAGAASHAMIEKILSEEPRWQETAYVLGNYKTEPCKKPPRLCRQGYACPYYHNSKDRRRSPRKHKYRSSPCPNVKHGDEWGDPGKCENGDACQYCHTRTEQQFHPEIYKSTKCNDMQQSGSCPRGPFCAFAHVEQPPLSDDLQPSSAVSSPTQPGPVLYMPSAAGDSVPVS

B1: chr3:11298707:11298833:+|CDS|ENSG00000197548|unk|total|mutant (ssRNA)
RNA: GGGAGUUCUACAGUCCGACGAUCAUAAUGGCGGCAGCUACGGGGGAUCCUGGACUCUCUAAACUGCAGUUUGCCCCUUUCCGCCGUGCCUUGGAUGUUGGGUUUUGGCAUGAGUUGACCCAGAAGAAGCUGAACGAGUAUCGGCAACAGAGGAUUGAGCAUCA
B2: chrX:15345595:15346132:-|three_prime_utr|ENSG00000165197|control|control|control (ssRNA)
RNA: GGGAGUUCUACAGUCCGACGAUCCAGACCAACCUUCCAUUCACACCAGCUAAGGAGUCCCUGGUUCAUUGAUGGAUGUCUUCUAGCUGCAGAUGCCUCUGCGCACCAAGGAAUGGAGAGGAGGGGACCCAUGUAAUCCUUUUGCAACAGAGGAUUGAGCAUCA
B3: chrX:65741840:65741941:+|3pUTR|ENSG00000147065|msi1|FALSE|unique (ssRNA)
RNA: GGGAGUUCUACAGUCCGACGAUCAAAUUGUUUUUGGAGGGGUUUAUGCUCAAUCCAUGUUCUAUUUCAGUGCCAAUAAAAUUUAGGAAGACUUCACAGUGACUCAAUCGUUCUUUGUGGUAUGAGUGGGUAGCUGUAAGAUAUCAACAGAGGAUUGAGCAUCA
B4: chr10:72011937:72012038:+|3pUTR|ENSG00000122863|msi1|total|mutant (ssRNA)
RNA: GGGAGUUCUACAGUCCGACGAUCCAUACACCGCAGGUGGUCACCGAGUUAUUUUCCAAAAGCUGAGGAACAUAAAGCAAAUUCCGGCUUUUGUCCUUCUGCAAUACAUGCACUUGAAAAUAAACAGAAAAGAGAUGUUUAAUACAACAGAGGAUUGAGCAUCA
B5: chr17:50110931:50111032:+|3pUTR|ENSG00000005882|unk|total|mutant (ssRNA)
RNA: GGGAGUUCUACAGUCCGACGAUCUGUGCCCAGACAUGUGUGCUCAGGGUGGCUUUCUCCCCCGGACCUUCUGUGUAUACCGUCCGUUUUAUAACCCUGAAUGCCCCCACCCUUCCCCUAAGCACACAGGGGUUAAAGCUGUGUCAACAGAGGAUUGAGCAUCA
B6: chr6:132588675:132589686:-|CDS|ENSG00000135569|control|control|control (ssRNA)
RNA: GGGAGUUCUACAGUCCGACGAUCUGCCAAGACCCUGGGCAUUGCUGUGGGCAUAUACCUCUUGUGCUGGCUGCCCUUCACCAUAGACACGAUGGUCGACAGCCUCCUUCACUUUAUCACACCCCCACUGGUCUUUGACAUCUUCAACAGAGGAUUGAGCAUCA
B7: chr2:1632407:1632508:-|3pUTR|ENSG00000130508|msi1|total|mutant (ssRNA)
RNA: GGGAGUUCUACAGUCCGACGAUCUUGGUAAGUGAUUGAUAAAAAUUGGUUGGUGUUUCAUGACAUGUGGACUUCUUUUGAAACCGCAAGUCAAAUGCCGUGACCAAAUUGUGGAAGAGAUUUCUGUCAAACCGGAAAUGUGUACAACAGAGGAUUGAGCAUCA
B8: ENSG00000198589:be:win_3901|CDS|ENSG00000198589|bound_else_gene|NA|bound_elsewhere_windowed (ssRNA)
RNA: GGGAGUUCUACAGUCCGACGAUCUCUACUGUGUUUCGUAUUCCUGAGUUCAACUGGUCUCAGAUGCAUCAACGUUUGCUCACUGAUCUAUUAUUUUCAAUAGAAACAGAUAUACAGAUGUGGAGAAGCCAUUCAACAAAGACACAACAGAGGAUUGAGCAUCA
B9: chr6:21593967:21594078:+|5pUTR|ENSG00000124766|unk|FALSE|bound_elsewhere (ssRNA)
RNA: GGGAGUUCUACAGUCCGACGAUCUUAGUGCCGAUUCCGCCCACAGAGAGUCCUGGAGCCACAGUCUUUUUUGCUUUGCAUUGUAGGAGAGGGACUAAGUGCUAGAGACUAUGUCGCUUUCCUGAGCUACCGAGAGCGCUCGUGCAACAGAGGAUUGAGCAUCA
B10: chr9:88477803:88477904:+|3pUTR|ENSG00000106723|msi1|FALSE|bound_elsewhere (ssRNA)
RNA: GGGAGUUCUACAGUCCGACGAUCGACAAUACAAGACAUGAAUCUAUGUAUAAAAUUUAUCGGCCUUUCUCAUUUACCUGCUCUAGUAUUAUUGUAUUGUGUGUGCGUGCGUGUGUGAUGUCAGGCUGCCACGUAAAACUUCAGCAACAGAGGAUUGAGCAUCA
B11: chr17:68278117:68278284:-|CDS|ENSG00000108932|unk|FALSE|unique (ssRNA)
RNA: GGGAGUUCUACAGUCCGACGAUCGCUUUGUUCCAAAGCCAAUGUGUAUACUGAAGUGCCUGAUGGAGGAUGGGGCUGGGCGGUAGCUGUUUCAUUUUUCUUCGUUGAAGUCUUCACCUACGGCAUCAUCAAGACAUUUGGUGUCAACAGAGGAUUGAGCAUCA
B12: ENSG00000112146:stop:overlap|stop_codon|ENSG00000112146|stop_codon|NA|stop_codon (ssRNA)
RNA: GGGAGUUCUACAGUCCGACGAUCACACCCCCUUGUUCUUCGCCAGAGUAAGGAGCUACACAGCUUUCUCAGAAAGGCCUCUGUAGAGCCUCAAGUCCAGUCCUCUAUCACUUUUGCAUGAAUUAAAGUAUAUAGCGCAAAAGACAACAGAGGAUUGAGCAUCA
B13: ENSG00000070961:be:win_5851|3pUTR|ENSG00000070961|bound_else_gene|NA|bound_elsewhere_windowed (ssRNA)
RNA: GGGAGUUCUACAGUCCGACGAUCAUGAAUGUAAUUACCAAAAGAUUUAGAAGUGCAUGUGCUUUGGAGGAUUUGUAUUGAGCUUUUACAGUAUUCAUUUUUCAACUCAAGGCAAUGGCUUUCUACACCAACUCUAAUCCAUAACAACAGAGGAUUGAGCAUCA
B14: ENSG00000070961:be:win_3451|CDS|ENSG00000070961|bound_else_gene|NA|bound_elsewhere_windowed (ssRNA)
RNA: GGGAGUUCUACAGUCCGACGAUCAGGAUAGAAGAUUCAGAGCCUCAUAUCCCCCUUAUUGAUGACACUGAUGCCGAAGAUGAUGCUCCUACAAAACGUAACUCCAGUCCUCCACCCUCUCCCAACAAAAAUAACAAUGCUGUUCAACAGAGGAUUGAGCAUCA

In this test the target is T1, UNK ZnF1-6 (called full-length). Nature of the test: nsRBNS (natural sequence RNA bind-n-seq); RBNS binding buffer (assumed for nsRBNS): 25 mM Tris pH 7.5, 150 mM KCl, 3 mM MgCl2, 0.01% Triton X-100, 500 ug/ml BSA, 20 U/ml SUPERase-In, 4 C; UNK is unkempt and MSI1 is Musashi-1; names of the RNAs are library labels; protein concentration not given here; high values mean tight binding.
In turn, B1 displayed a binding signal of 0.839 enrichment R.

As for B2, the binding signal amounted to 0.639 enrichment R.

Consider B3, for which the binding signal stood at 0.698 enrichment R.

For the molecule B4, the binding signal worked out at 0.34 enrichment R.

B5 registered a binding signal of 1.06 enrichment R.

As for B6, the binding signal is 0.967 enrichment R.

With B7, the binding signal amounted to 0.207 enrichment R.

For B8, the binding signal is 0.382 enrichment R.

Molecule B9 registered a binding signal of 0.815 enrichment R.

In turn, B10 returned a binding signal of 1.09 enrichment R.

B11 registered a binding signal of 0.822 enrichment R.

The molecule B12 yielded a binding signal of 0.367 enrichment R.

The molecule B13 showed a binding signal of 0.908 enrichment R.

Molecule B14 registered a binding signal of 0.813 enrichment R.
